Compounds with a hit are over-represented: about 2.6% of the library has one in this group of screens.
Cardio protect = protects H9c2 cardiomyocytes from peroxide injury. H2O2 injury protection, ATPLite, 2 h. 360,000 tested, 0.63% active. protection from H2O2 cell death, % at 20 µM;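 active = compounds giving at least 50% protection of heart cells from peroxide-induced death in the single-dose screen, raw or plate-pattern-corrected value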;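 note: 0% = DMSO wells with peroxide and 100% = DMSO wells without peroxide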
H9c2 TAG inh = inhibitors of triacylglycerol accumulation | AID 651582 | inhibition, % at 12.5 µM | 230,000 tested, 0.66% active | H9c2 cells, Nile Red lipid (TAG) fluorescence; cells loaded with 200 µM oleic acid;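 active = pattern-corrected inhibition of lipid staining of at least 50% with the nuclear-stain viability signal not falling by more than 50%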;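 note: 0% = DMSO wells and 100% = triacsin C control wells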
Jurkat NFkB inh = inhibitors of the PMA/ionomycin-induced NF-kB reporter in Jurkat cells; PMA/ionomycin-induced NF-kB luciferase reporter, luminescence; 330,000 tested, 0.53% active; AID 435003; inhibition, % at 4 µM; in the data active = inhibition above about 50%
Gli-Sufu block = Gli-Sufu pathway antagonism | 340,000 tested, 0.74% active | AID 588413 | Sufu-KO-LIGHT fibroblasts, Gli luciferase reporter luminescence | inhibition, % at 5 µM;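 active = inhibition above about 55%, limit read from the data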;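 note: 0% = DMSO-treated cells and 100% = wells with medium but no cells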
COUP-TFII inh = inhibitors of human COUP-TFII (NR2F2). P24468. HEK293T NGFI-A luciferase reporter, luminescence. inhibition, % at 8.6 µM. 370,000 tested, 0.7% active. AID 686940;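 active = inhibition above a per-plate cutoff, mean inhibition of test wells between control levels plus 3 SD, cut at about 38% in these data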;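 note: cells cotransfected with COUP-TFII expression vector driving the NGFI-A reporter; 0% = median of COUP-TF2 test wells and 100% = reporter-only cells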
Target sequence (P24468 whole entry, looked up): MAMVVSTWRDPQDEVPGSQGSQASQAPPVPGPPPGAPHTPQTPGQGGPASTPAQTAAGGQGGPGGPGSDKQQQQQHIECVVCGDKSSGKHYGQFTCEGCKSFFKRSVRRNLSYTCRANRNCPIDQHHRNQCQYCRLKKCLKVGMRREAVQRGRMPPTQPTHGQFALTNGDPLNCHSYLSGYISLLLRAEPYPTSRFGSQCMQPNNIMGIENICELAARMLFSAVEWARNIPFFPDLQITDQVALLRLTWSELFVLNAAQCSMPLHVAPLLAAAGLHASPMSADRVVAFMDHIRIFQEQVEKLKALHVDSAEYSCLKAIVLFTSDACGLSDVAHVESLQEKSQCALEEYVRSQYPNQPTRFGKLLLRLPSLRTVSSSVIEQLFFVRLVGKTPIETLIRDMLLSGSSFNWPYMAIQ
697 NFkB inh = lowers PMA/ionomycin-induced NF-kB signal in 697 B cells | 697 B-cell NF-kB luciferase reporter, 16 h | inhibition, % at 4 µM | 330,000 tested, 0.33% active; in the data active = inhibition above about 35%
Jurkat NFkB conf = lowers PMA/ionomycin-induced NF-kB signal in Jurkat cells | shares compounds with Jurkat NFkB inh | inhibition, % at 4 µM | 2,700 tested, 27% active | Jurkat NF-kB luciferase, 16 h | AID 435020;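 active = inhibition reaching about 45% at 4 µM in either replicate, limit read from the data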;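 note: plate controls were PMA/ionomycin stimulated DMSO wells for no effect and unstimulated DMSO wells for full effect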
697 NFkB conf = lowers PMA/ionomycin-induced NF-kB signal in 697 B cells | shares compounds with 697 NFkB inh | 697 B-cell NF-kB luciferase, 16 h | inhibition, % at 4 µM | 2,000 tested, 35% active | AID 449746; in the data active = inhibition mostly above about 28%, no sharp cut-off; inactive = mostly below about 22%
Numbers without * were called inactive; i = inactive; nt = no result shown.

SMILES | Cardio protect | H9c2 TAG inh | Jurkat NFkB inh | Gli-Sufu block | COUP-TFII inh | 697 NFkB inh | Jurkat NFkB conf | 697 NFkB conf
O=c1c2ccccc2cnn1-c1ccc2ccccc2c1 | -12 | nt | -207 | -83 | -23 | -290 | -123 | -294
CCn1cc(C2=NC(C(C)C)CO2)c2ccccc21 (stereo not drawn) | -14 | -8 | -16 | -4 | -8 | -2 | nt | nt
COc1ccc(N(C(=O)c2snc(C(N)=O)c2N)C(C(=O)NC2CCCC2)c2cccs2)cc1OC (stereo not drawn) | 0 | nt | -3 | -1 | -12 | 13 | nt | nt
CC(C)(C)C(=O)c1c(N)[nH]c(C(=O)c2ccccc2)c1-c1ccc([N+](=O)[O-])cc1 | nt | nt | nt | nt | -6 | nt | nt | nt
COc1ccc(/C(C)=N\NC(=O)c2ccc3c(c2)OCO3)cc1OC | nt | nt | -8 | nt | -16 | 10 | nt | nt
COc1ccc(N/C=C/C(=O)c2ccc(Cl)cc2)cc1 | -12 | nt | -174 | -91 | -42 | -195 | -1 | nt
COc1ccc(OC)c(NC(=O)CSc2ncnc3c2cnn3-c2ccccc2Cl)c1 | -29 | -127 | 50* | 76* | nt | 71* | 65* | 50*
O=C1c2c(O)ccc(O)c2C(=O)c2c(NCCNCCO)ccc(NCCNCCO)c21 | -10 | 144 | 100* | 77* | -35 | 74* | 89* | -63
FC(F)Sc1ccc(-n2cc(-c3ccc(Cl)cc3)[n+]3c2CCC3)cc1 | -6 | nt | 5 | 22 | 10 | -26 | nt | nt
COc1ccccc1NC(=O)/C(C#N)=C/C=C/c1ccco1 | 5 | nt | 59* | 10 | -18 | 0 | -7 | nt
COc1ccccc1N(Cc1ccccc1)S(=O)(=O)c1cccc(C(=O)Nc2ccccn2)c1 | -3 | -7 | -7 | 3 | -19 | -324 | nt | -190
COc1ccc(S[C@]2(C(=O)NCC(C)C)CC(=O)N[C@@H]2c2ccc(OC)cc2)cc1 | nt | nt | nt | nt | 4 | nt | nt | nt
COc1ccc(CNS(=O)(=O)CC2NCCc3ccccc32)cc1 (stereo not drawn) | nt | nt | nt | nt | -15 | nt | nt | nt
COC(=O)C1=C(C)N(Cc2cccc(C(F)(F)F)c2)C(=NCc2ccc(OC)cc2)NC1c1cccc(F)c1 (stereo not drawn) | nt | nt | nt | nt | -14 | nt | nt | nt
O=[N+]([O-])c1ccc(N=Nc2ccc(O)cc2O)cc1 | 18 | -3 | 59* | -2 | -15 | 63* | -12 | -45
N/C(=N\OC(=O)COc1ccc(Br)cc1Cl)c1ccccn1 | -14 | nt | -111 | -64 | -26 | -317 | nt | -315
O=C1CCC[C@H]2[C@@H](Cc3ccccc3)[C@@H](O)CC[C@]23CCCN13 | nt | nt | nt | nt | 16 | nt | nt | nt
Cc1ccc(OCc2nc(-c3cccs3)no2)c([N+](=O)[O-])c1 | -20 | -6 | -249 | -139 | -47 | -274 | -162 | -353
CC(=O)c1ccc(NC(=O)Nc2ccncc2)cc1 | -14 | -4 | -11 | -1 | -11 | 8 | nt | nt
C[C@H]1[C@@H](NC(=O)Cc2ccsc2)CC[C@@]23CCCN2C(=O)CCC[C@@H]13 | nt | nt | nt | nt | 8 | nt | nt | nt
Cc1nc(N2CCc3ccccc3C2)[nH]c(=O)c1Cc1ccccc1 | -18 | -30 | -21 | -8 | 0 | -19 | nt | nt
COC(=O)[C@]12C[C@H](CC(=O)N3CCOCC3)C(=O)N(CCC3=CCCCC3)C1=C[C@H](C1CCCC1)O[C@@H]2C | nt | nt | nt | nt | 17 | nt | nt | nt
Cc1ccc(N2C(=O)c3ccccc3NC2c2ccccc2O)cc1 (stereo not drawn) | -6 | nt | -123 | -55 | -34 | -296 | nt | -103
COc1cccc(NC(=O)C(=O)NCCCn2ccnc2)c1 | 13 | 20 | -13 | -9 | 1 | 20 | nt | nt
CCCc1cc(C(=O)Nc2ccc(CC)cc2)no1 | -3 | nt | -177 | -8 | -70 | -136 | -91 | nt
SMILES | Cardio protect | H9c2 TAG inh | Jurkat NFkB inh | Gli-Sufu block | COUP-TFII inh | 697 NFkB inh | Jurkat NFkB conf | 697 NFkB conf
COc1ccc2c3c([nH]c2c1)[C@]1(CCNC=O)Nc2ccccc2C1=NCC3 | nt | nt | nt | nt | -1 | nt | nt | nt
CCc1ccc(-c2nc(-c3ccncc3)no2)cc1 | -36 | nt | -133 | -8 | -40 | -264 | nt | -210
O=C1C2C3C=CC(C3)C2C(=O)N1c1ccc(-c2nc3ccccc3o2)cc1 (stereo not drawn) | -9 | 7 | -172 | 24 | -16 | -107 | -55 | nt
CCCc1ccc(-c2cc(NC(=O)Cc3c(C)[nH]c4ccccc34)ccc2N(C)c2cccnc2)cc1 | nt | nt | nt | nt | -4 | nt | nt | nt
O=S1(=O)c2ccc(N3CCN(Cc4ccccc4F)CC3)cc2Oc2ccccc2CN1Cc1cn(Cc2ccc(C(F)(F)F)cc2)nn1 | nt | nt | nt | nt | 3 | nt | nt | nt
O=C(Cc1ccccc1)NCc1ccc(-n2cccc2)cc1 | 4 | nt | 54* | -16 | -39 | -36 | 14 | nt
CCOc1cccc(C(=O)Nc2ccc3ccccc3c2)c1 | -18 | nt | -185 | -113 | -4 | -449 | -145 | -490
[C-]#[N+][C@]12C(=O)[C@H](C=C(Cl)[C@@]1(C)C=C)C(C)(C)[C@H]1C(=O)N(C)c3cccc2c31 | nt | nt | nt | nt | 13 | nt | nt | nt
Cc1ccc(N=Nc2ccc(O)c3ncccc23)cc1C | 17 | nt | 25 | -50 | -3 | -93 | nt | nt
COc1ccc(C(=O)Nc2nnc(SCC(=O)Nc3ccc(NC(C)=O)cc3)s2)c(OC)c1 | -5 | 6 | -207 | -26 | -87 | 71* | -129 | 61*
CCOC(=O)c1c(C)[nH]c(C)c1C(=O)COC(=O)/C=C/c1ccc(OC)cc1 | 10 | -31 | 51* | -6 | -9 | -40 | 17 | nt
O=C(OCc1cn(Cc2cccc(F)c2)nn1)N1CCCCC1 | nt | nt | nt | nt | -3 | nt | nt | nt
CC(C)(C)OC(=O)N1CCC(N[C@@H](Cc2ccccc2)C(=O)NCCc2c[nH]c3ccccc23)(C(=O)NC2CCCCC2)CC1 | nt | nt | nt | nt | 22 | nt | nt | nt
O=C(Nc1ccccc1)c1cc(-c2ccccc2Cl)no1 | -14 | -3 | -172 | -8 | -59 | 0 | -41 | nt
COc1ccc(NC(=O)/C(Cl)=C(/Cl)S(=O)Cc2ccccc2Cl)cn1 (stereo not drawn) | nt | nt | 100* | 72* | nt | -349 | 98* | -110
COCCCN1C(=O)[C@H](CC(=O)N2CCCCC2)[C@]2(C(=O)OC)CCCCC=C12 | nt | nt | nt | nt | -17 | nt | nt | nt
CC(C)(C)C(=O)Nc1ccccc1N1CCN(C(=O)c2ccc(Cl)cc2)CC1 | -20 | 16 | 6 | -1 | 8 | 5 | nt | nt
Brc1ccc(-c2csc(N3CCNCC3)n2)cc1 | nt | nt | nt | nt | -26 | nt | nt | nt
COc1ccc(-c2nnc3n2N=C(c2cccc([N+](=O)[O-])c2)CS3)cc1 | nt | nt | nt | nt | -7 | nt | nt | nt
COc1ccc(CNc2nc3ccccc3n2C)c(OC)c1 | -6 | -5 | -96 | -57 | -44 | -53 | nt | nt
Cc1sc2ncnc(N3CCN(CCOc4ccc(Cl)cc4)CC3)c2c1C | -20 | nt | 57* | 74* | 31 | 56* | 46 | 35*

Screening results (PubChem BioAssay)
